# Laboratory results taken from the supplement of paper PMC9135407.
# Values joined by “and” are separate entries in the source; they are usually repeats but may differ in a detail not shown here. Identical values can stand only once. Counter-ions that a name gives are not always drawn. The whole screen tested about 5,800 compounds, of which about 620 (11%) showed activity.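 The calls were made as follows: active = score above a cut-off or among the top three wells of a plate; in these data no inactive exceeds 0.85.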 This excerpt belongs to a sample that is enriched for actives.
# Test system: primary human hepatic stellate cells (donor 1)
# Experiment: scaled lipid accumulation score (0 = DMSO-like, 1 = nortriptyline-like); higher = stronger HSC inactivation (lipid re-accumulation), active = hit call of the paper
# Conditions: 48 h
# [1] = library stock concentration: 10 mM
# [2] = library stock concentration: 1 mM
# [3] = library stock concentration: 2 mM
# [4] = library stock concentration: 3.33 mM
# [5] = library stock concentration: 80 uM
# [6] = library stock concentration: 400 uM
# [7] = library stock concentration: 2.6 mM
structure (smiles),measurement,setting,value
CC(=O)N(O)[C@@H]1c2cc(C#N)ccc2OC(C)(C)[C@H]1O,scaled lipid accumulation score,[1],≤ 0 (inactive)
O=C(O)CCC/C=C\C[C@@H]1[C@@H](/C=C/C(F)(F)COc2ccccc2)[C@H](O)C[C@@H]1O [Tafluprost (free acid)],scaled lipid accumulation score,[2],0.007 (inactive)
CCCCC[C@H](O)/C=C/[C@@H]1[C@@H](C/C=C\CCCCN(C)C)[C@@H](O)C[C@H]1O [Prostaglandin F2.alpha. dimethyl amine],scaled lipid accumulation score,[2],≤ 0 (inactive)
CCCCCCCCCCCCCCCCCCOCC(COP(=O)([O-])OCC[N+](C)(C)C)OC (stereo not given),scaled lipid accumulation score,[1],≤ -0.024 (inactive)
O=C(O)CCC/C=C\C[C@@H]1[C@@H](/C=C/C(=O)CCc2ccccc2)[C@H](O)C[C@@H]1O [15-keto-17-phenyl trinor Prostaglandin F2.alpha.],scaled lipid accumulation score,[2],≤ 0 (inactive)
CCCCC[C@H](O)/C=C/[C@@H]1[C@@H](C/C=C\CCCC(=O)OCC(O)CO)[C@@H](O)C[C@H]1O (stereo partly drawn) [Prostaglandin F2.alpha.-1-glyceryl ester],scaled lipid accumulation score,[2],≤ 0 (inactive)
CCCCCCCC(=O)CC[C@@H]1[C@@H](C/C=C\CCCC(=O)OC(C)C)[C@@H](O)C[C@H]1O [Unoprostone isopropyl ester],scaled lipid accumulation score,[2],≤ 0 (inactive)
CN1CCN(Cc2ccc(-c3cnc4[nH]cc(-c5ccc6[nH]ccc6c5)c4c3)cc2)CC1 [listing 1 of 2 here],scaled lipid accumulation score,[3],1.3 (active)
O=C(O)c1ccc(-c2c[nH]c3ncc(-c4ccccc4)cc23)cc1C1CCCC1,scaled lipid accumulation score,[4],≤ -0.009 (inactive)
same,scaled lipid accumulation score,[1],0.079 (inactive) and ≤ -0.001 (inactive)
CN1CCN(Cc2ccc(-c3cnc4[nH]cc(-c5ccc6[nH]ccc6c5)c4c3)cc2)CC1 [listing 2 of 2 here],scaled lipid accumulation score,[5],≤ -0.001 (inactive)
same,scaled lipid accumulation score,[6],0.001 (inactive)
same,scaled lipid accumulation score,[1],0.422 (inactive)
NC[C@H]1O[C@@H](n2cnc3c(N)ncnc32)[C@H](O)[C@@H]1O [5'-Amino-5'-deoxyadenosine p-toluenesulfonate salt],scaled lipid accumulation score,[1],≤ 0 (inactive)
CCCOc1cc(N)ccc1C(=O)OCCN(CC)CC [Propoxycaine hydrochloride],scaled lipid accumulation score,,≤ 0 (inactive)
CCN(CC)CCOc1ccc2c(c1)C(=O)c1cc(OCCN(CC)CC)ccc1-2 [Tilorone] [listing 1 of 2 here],scaled lipid accumulation score,[1],0.879 (active)
CCN(CC)CCOc1ccc2c(c1)C(=O)c1cc(OCCN(CC)CC)ccc1-2 [Tilorone] [listing 2 of 2 here],scaled lipid accumulation score,library stock concentration: 4.9 mM,0.006 (inactive)
FC(F)(F)COCC(F)(F)F [Flurothyl],scaled lipid accumulation score,library stock concentration: 11 mM,≤ -0.001 (inactive)
OCCC#Cc1nc(-c2ccc(F)cc2)c(-c2ccncc2)n1CCCc1ccccc1,scaled lipid accumulation score,[6],≤ -0.005 (inactive)
same,scaled lipid accumulation score,[3],≤ -0.005 (inactive)
same,scaled lipid accumulation score,[1],0.668 (inactive)
Nc1ncnc2c1ncn2C1CCCO1 (stereo not given),scaled lipid accumulation score,[1],≤ 0 (inactive) and ≤ -0.006 (inactive)
same,scaled lipid accumulation score,library stock concentration: 24.4 mM,≤ -0.005 (inactive)
Cl.O=C(CCCCCN1CCN(c2ccccc2-c2ccccc2)CC1)NC1CCCc2ccccc21 (stereo not given) [LP 12 hydrochloride hydrate],scaled lipid accumulation score,[1],0.898 (active)
CC(=O)c1ccc2c(c1)N(CCCN1CCN(CCO)CC1)c1ccccc1S2,scaled lipid accumulation score,[1],0.638 (inactive)
O=C(O)C=C1CCCc2ccccc2C1O (stereo not given),scaled lipid accumulation score,[1],0.122 (inactive) and 0.034 (inactive)
CC(=O)c1ccc2c(c1)N(CCCN1CCC(CCO)CC1)c1ccccc1S2 [Piperacetazine],scaled lipid accumulation score,,0.427 (inactive)
COc1ccccc1N1CCN(CCCCN2C(=O)c3ccccc3C2=O)CC1 [NAN-190 hydrobromide],scaled lipid accumulation score,[1],0.324 (inactive) and 0.002 (inactive)
CSc1ccccc1N1CCN(CCCCCC(=O)NC2CCCc3ccccc32)CC1.Cl (stereo not given),scaled lipid accumulation score,[1],1.06 (active)
CC(=O)Nc1cccc2c1c(Sc1ccc(Cl)cc1)c(C)n2CC(=O)O,scaled lipid accumulation score,[4],≤ -0.009 (inactive)
same,scaled lipid accumulation score,[1],0.195 (inactive)
CC[n+]1c(/C=C/N(C)c2ccccc2)n(-c2ccccc2)c2ccc(-c3nc4ccccc4s3)cc21 [Akt Inhibitor IV],scaled lipid accumulation score,[4],≤ 0 (inactive)
CCCCCCCCCCCCCCCCCCCC(=O)NCCO [Arachidoyl Ethanolamide],scaled lipid accumulation score,[2],≤ 0 (inactive)
COc1cc(/C=C/C(=O)N2CCCCCCC2)cc(OC)c1OC,scaled lipid accumulation score,[1],≤ 0 (inactive)
C[C@H]1O[C@@H](O[C@H]2[C@@H](O)C[C@H](O[C@H]3[C@@H](O)C[C@H](O[C@H]4CC[C@]5(C)C6C[C@@H](O)[C@]7(C)[C@@H](C8=CC(=O)OC8)CC[C@]7(O)C6CC[C@@H]5C4)O[C@@H]3C)O[C@@H]2C)C[C@H](O)[C@@H]1O (stereo not given in full) [Digoxin],scaled lipid accumulation score,[7],0.937 (active)
C[C@H]1O[C@@H](O[C@H]2[C@@H](O)C[C@H](O[C@H]3[C@@H](O)C[C@H](O[C@H]4CC[C@@]5(C)[C@H](CC[C@@H]6[C@@H]5CC[C@]5(C)[C@@H](C7=CC(=O)OC7)CC[C@]65O)C4)O[C@@H]3C)O[C@@H]2C)C[C@H](O)[C@@H]1O [Digitoxin],scaled lipid accumulation score,[1],0.545 (inactive)
C[C@H]1O[C@@H](O[C@H]2[C@@H](O)C[C@H](O[C@H]3[C@@H](O)C[C@H](O[C@H]4CC[C@]5(C)C6CC[C@]7(C)[C@@H](C8=CC(=O)OC8)CC[C@]7(O)C6CC[C@@H]5C4)O[C@@H]3C)O[C@@H]2C)C[C@H](O)[C@@H]1O (stereo not given in full) [Digitoxin],scaled lipid accumulation score,[7],1.2 (active)
C[C@H]1O[C@@H](O[C@H]2[C@@H](O)C[C@H](O[C@H]3[C@@H](O)C[C@H](O[C@H]4CC[C@@]5(C)[C@H](CC[C@@H]6[C@@H]5C[C@@H](O)[C@]5(C)[C@@H](C7=CC(=O)OC7)CC[C@]65O)C4)O[C@@H]3C)O[C@@H]2C)C[C@H](O)[C@@H]1O [Digoxin],scaled lipid accumulation score,,1.03 (active)
same,scaled lipid accumulation score,[4],1.11 (active)
same,scaled lipid accumulation score,[1],0.888 (active) and 0.816 (inactive)
C[C@H]1O[C@@H](O[C@H]2[C@@H](O)C[C@H](O[C@H]3[C@@H](O)C[C@H](O[C@H]4CC[C@@]5(C)[C@H](CC[C@@H]6[C@@H]5C[C@@H](O)[C@]5(C)[C@@H](C7=CC(=O)OC7)CC[C@]65O)C4)O[C@@H]3C)O[C@@H]2C)C[C@H](O)[C@@H]1O,scaled lipid accumulation score,[1],0.599 (inactive)
N[C@@H](Cc1ccc(F)cc1)C(=O)O [p-Fluoro-L-phenylalanine],scaled lipid accumulation score,[1],≤ -0.07 (inactive)
Nc1nc(-c2ccc(Cl)c(Cl)c2)c(-c2ccncc2)s1 [CGH 2466 dihydrochloride],scaled lipid accumulation score,[1],0.001 (inactive)
O=[N+]([O-])c1cc2nc(O)c(O)nc2cc1[N+](=O)[O-],scaled lipid accumulation score,[1],≤ -0.07 (inactive) and ≤ 0 (inactive)
CC(C)[C@H](NC(=O)[C@H](CC(=O)O)NC(=O)[C@H](CCCCN)NC(=O)[C@@H](N)CCCN=C(N)N)C(=O)N[C@@H](Cc1ccc(O)cc1)C(=O)O,scaled lipid accumulation score,[1],≤ 0 (inactive)
CCOC(=O)[C@]12CC1/C(=N\O)c1ccccc1O2 (stereo not given in full),scaled lipid accumulation score,[1],≤ 0 (inactive) and 0.015 (inactive)
CS(=O)(=O)O.Cc1ccc2c(c1)c1c3n2CCNC3CCC1 (stereo not given) [Pirlindole mesylate],scaled lipid accumulation score,[1],0.93 (active)
c1cc2c(cc1C1CCCCC1)c1c3n2CCNC3CCC1 (stereo not given) [Tetrindole mesylate],scaled lipid accumulation score,[1],≤ 0 (inactive)
Cc1ccc2c(c1)c1c3n2CCNC3CCC1 (stereo not given) [Pirlindole mesylate],scaled lipid accumulation score,,0.472 (inactive)
Cc1cncc2cccc(S(=O)(=O)N3CCCN(C(=O)CN)C[C@@H]3C)c12 [Rho Kinase Inhibitor IV],scaled lipid accumulation score,[4],≤ 0 (inactive)
C=CCN(C)CCCCCCOc1ccc(C(=O)c2ccc(Br)cc2)c(F)c1,scaled lipid accumulation score,[2],0.116 (inactive)
CCCCC/C=C\C/C=C\CCCCCCCC(=O)OCC(COC(=O)CCCCCCCCCCCCCCC)OC(=O)CCCCCCC/C=C\CCCCCCCC (racemic) [1-Palmitoyl-2-oleoyl-3-linoleoyl-rac-glycerol],scaled lipid accumulation score,[2],0.03 (inactive)
OC1C[C@@H]2[C@@H](CC[C@@H](O)CCc3ccccc3)[C@H](O)C[C@@H]2O1 (stereo not given in full) [Latanoprost Lactol],scaled lipid accumulation score,[2],0.027 (inactive)
COc1cc2ncnc(Nc3cccc(Cl)c3)c2cc1OC [Tyrphostin AG 1478],scaled lipid accumulation score,[1],0.882 (active)
COc1cc2ncnc(Nc3cccc(Cl)c3)c2cc1OC,scaled lipid accumulation score,[5],≤ -0.016 (inactive)
same,scaled lipid accumulation score,[6],≤ -0.016 (inactive)
same,scaled lipid accumulation score,[3],≤ -0.016 (inactive)
same,scaled lipid accumulation score,[4],≤ 0 (inactive)
same,scaled lipid accumulation score,[1],0.749 (inactive)
same,scaled lipid accumulation score,library stock concentration: 14.2 mM,0.452 (inactive)
COc1cc2ncnc(Nc3cccc(Cl)c3)c2cc1OC [AG-1478 (Tyrphostin AG-1478)] [listing 1 of 2 here],scaled lipid accumulation score,[1],1.07 (active)
COc1cc2ncnc(Nc3ccc(Oc4ccccc4)cc3)c2cc1OC [Src Kinase Inhibitor I],scaled lipid accumulation score,[4],≤ 0 (inactive)
COc1cc2ncnc(Nc3cccc(Cl)c3)c2cc1OC [AG-1478 (Tyrphostin AG-1478)] [listing 2 of 2 here],scaled lipid accumulation score,[4],≤ 0 (inactive)
COc1cc2ncnc(Nc3ccc(Cl)cc3Cl)c2cc1OC [Ste11 MAPKKK Activation Inhibitor],scaled lipid accumulation score,[4],≤ 0 (inactive)
COc1cc2ncnc(Nc3ccc(Oc4ccccc4)cc3)c2cc1OC,scaled lipid accumulation score,[1],0.029 (inactive)
"COc1cc2ncnc(Nc3cccc(O)c3)c2cc1OC [WHI-P180, Hydrochloride]",scaled lipid accumulation score,[4],≤ 0 (inactive)
CCCCCCCCCCCCCCCCOC[C@H](COP(=O)([O-])OCC[N+](C)(C)C)SC(C)=O [2-thio-PAF],scaled lipid accumulation score,[2],≤ 0 (inactive)
CN1C(=O)C(c2c[nH]c3ccccc23)=C(c2c[nH]c3ccccc23)C1=O [Bisindolylmaleimide V],scaled lipid accumulation score,[2],≤ 0 (inactive)
same,scaled lipid accumulation score,[4],≤ 0 (inactive)
C[C@H]1[C@H](C)CC[C@]2(C(=O)O[C@@H]3O[C@H](CO[C@@H]4O[C@H](CO)[C@@H](O[C@@H]5O[C@H](C)[C@H](O)[C@@H](O)[C@H]5O)[C@H](O)[C@H]4O)[C@@H](O)[C@H](O)[C@H]3O)CC[C@]3(C)C(=CC[C@@H]4[C@@]5(C)C[C@@H](O)[C@H](O)[C@@](C)(CO)[C@@H]5CC[C@]43C)[C@H]12 [Asiaticoside],scaled lipid accumulation score,,≤ 0 (inactive)
